Experimental data reported in PubChem BioAssay (EPA / NIEHS).
The source made the active and inactive calls. The calls were made as follows: active = hit-call score of the fitted dose curve at least 0.9, where 1 is the maximum; inactive = score below 0.9.

Key:
Settings in all cases: mRNA level, 48 h; actives raise or lower the signal
[1] = read-out: CYP2C9 (gene 1559); test: LTEA_HepaRG_CYP2C9: Life Technologies and Expression Analysis (LTEA) Assay for CYP2C9 using HepaRG (AID 2283484)
Method in brief: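 Differentiated human HepaRG cells in serum-free induction medium were exposed 48 h to chemicals in 8-point half-log series from 100 uM (0.5% DMSO), in duplicate. CYP2C9 mRNA was measured by qRT-PCR, normalized to ACTB/GAPDH/POLR2A, with bidirectional fitting versus DMSO.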

[2] = read-out: CYP2E1 (gene 1571); test: LTEA_HepaRG_CYP2E1: Life Technologies and Expression Analysis (LTEA) Assay for CYP2E1 using HepaRG (AID 2283485)
Method in brief: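 Human liver line HepaRG, plated 48 h, then serum-free induction medium + chemical x 48 h; 8-pt CRC from 100 uM, half-log, 0.5% DMSO, n=2. Readout: CYP2E1 mRNA qRT-PCR vs ACTB/GAPDH/POLR2A; bidirectional fit vs DMSO.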

[3] = read-out: CYP4A11 (gene 1579); test: LTEA_HepaRG_CYP4A11: Life Technologies and Expression Analysis (LTEA) Assay for CYP4A11 using HepaRG (AID 2283486)
Method in brief: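 Human hepatic HepaRG cultures receive duplicate 48 h exposures across a concentration-response series topping at 100 uM. Expression changes in CYP4A11 are measured by qRT-PCR relative to DMSO controls.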

[4] = read-out: DNA damage-inducible transcript 3 (DDIT3), DDIT3 (gene 1649); test: LTEA_HepaRG_DDIT3: Life Technologies and Expression Analysis (LTEA) Assay for DNA damage-inducible transcript 3 (DDIT3) using HepaRG (AID 2283488)
Method in brief: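 HepaRG plated 48 h, switched to serum-free induction medium, dosed 48 h (100 uM top, half-log, 8 pts, 0.5% DMSO, n=2); RNA isolated; DDIT3 by qRT-PCR; bidirectional curve fit vs DMSO.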

[5] = read-out: Pro-epidermal growth factor (Homo sapiens) (UniProt P01133); test: LTEA_HepaRG_EGF: Life Technologies and Expression Analysis (LTEA) Assay for Epidermal growth factor (EGF) using HepaRG (AID 2283489)
Method in brief: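 Concentration-response mRNA assay: HepaRG cells dosed 48 h (max 100 uM, 0.5% DMSO), EGF measured by qRT-PCR and normalized to ACTB/GAPDH/POLR2A.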

[6] = read-out: Ezrin (EZR), EZR (gene 7430); test: LTEA_HepaRG_EZR: Life Technologies and Expression Analysis (LTEA) Assay for Ezrin (EZR) using HepaRG (AID 2283491)
Method in brief: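 Read-out is EZR transcript level by qRT-PCR, normalized to three housekeeping genes and fitted bidirectionally against the DMSO control. Human HepaRG cells received test chemicals for 48 h at eight half-log concentrations up to 100 uM in 0.5% DMSO.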

[7] = read-out: Cytochrome P450 3A7 (Homo sapiens) (UniProt P24462); test: LTEA_HepaRG_CYP3A7: Life Technologies and Expression Analysis (LTEA) Assay for CYP3A7 using HepaRG (AID 2283492)
Method in brief: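 qRT-PCR of CYP3A7 in HepaRG lysates after 48 h treatment; concentration-response (8 points, max 100 uM) analysed bidirectionally relative to 0.5% DMSO controls.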

[8] = read-out: CYP3A5 (gene 1577); test: LTEA_HepaRG_CYP3A5: Life Technologies and Expression Analysis (LTEA) Assay for CYP3A5 using HepaRG (AID 2283493)
Method in brief: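 HepaRG plated 48 h, switched to serum-free induction medium, chemicals added 48 h (max 100 uM, half-log, 0.5% DMSO). RNA isolated; CYP3A5 by TaqMan qRT-PCR. Gain/loss vs DMSO.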

[9] = read-out: Fatty Acid-Binding Protein 1 (FABP1), FABP1 (gene 2168); test: LTEA_HepaRG_FABP1: Life Technologies and Expression Analysis (LTEA) Assay for Fatty Acid-Binding Protein 1 (FABP1) using HepaRG (AID 2283494)
Method in brief: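 Differentiated human HepaRG cells exposed 48 h in serum-free induction medium to eight half-log concentrations up to 100 uM (0.5% DMSO), duplicate. FABP1 mRNA by qRT-PCR, normalised to ACTB, GAPDH, POLR2A; bidirectional fitting against DMSO.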

[10] = read-out: Cytochrome P450 4A22 (Homo sapiens) (UniProt Q5TCH4); test: LTEA_HepaRG_CYP4A22: Life Technologies and Expression Analysis (LTEA) Assay for Cytochrome P450 4A22 (CYP4A22) using HepaRG (AID 2283495)
Method in brief: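 Concentration-response (8 points, max 100 uM, 0.5% DMSO) in human HepaRG liver cells after 48 h exposure. CYP4A22 mRNA by TaqMan qRT-PCR with housekeeping-gene normalization.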

[11] = read-out: Cytochrome P450 7A1 (Homo sapiens) (UniProt P22680); test: LTEA_HepaRG_CYP7A1: Life Technologies and Expression Analysis (LTEA) Assay for Cytochrome P450 7A1 (CYP7A1) using HepaRG (AID 2283496)
Method in brief: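 HepaRG cells plated 48 h, then switched to serum-free induction medium and exposed in duplicate for 48 h to 8-point half-log series from 100 uM in 0.5% DMSO. CYP7A1 mRNA by qRT-PCR (TaqMan), normalized to ACTB/GAPDH/POLR2A; bidirectional fit versus DMSO.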

[12] = read-out: Glutathione S-Transferase (GSTA2), GSTA2 (gene 2939); test: LTEA_HepaRG_GSTA2: Life Technologies and Expression Analysis (LTEA) Assay for Glutathione S-Transferase (GSTA2) using HepaRG (AID 2283497)
Method in brief: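 Differentiated human HepaRG cells were exposed in duplicate for 48 h in serum-free induction medium, 8 points from 100 uM top in half-log steps, 0.5% DMSO. GSTA2 mRNA was measured by TaqMan qRT-PCR, normalized to ACTB, GAPDH and POLR2A; bidirectional fit versus DMSO.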

[13] = read-out: Glutamate-cysteine ligase catalytic (GCLC), GCLC (gene 2729); test: LTEA_HepaRG_GCLC: Life Technologies and Expression Analysis (LTEA) Assay for Glutamate-cysteine ligase catalytic (GCLC) using HepaRG (AID 2283498)
Method in brief: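 Differentiated HepaRG cells exposed 48 h in serum-free induction medium, eight-point half-log series topping at 100 uM in 0.5% DMSO, duplicates. GCLC mRNA by qRT-PCR normalized to ACTB, GAPDH and POLR2A, fitted bidirectionally versus DMSO.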

[14] = read-out: growth arrest and DNA damage 45 (GADD45G), GADD45G (gene 10912); test: LTEA_HepaRG_GADD45G: Life Technologies and Expression Analysis (LTEA) Assay for growth arrest and DNA damage 45 (GADD45G) using HepaRG (AID 2283499)
Method in brief: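 Concentration-response in HepaRG: 48 h dosing, 0.5% DMSO, highest level 100 uM. GADD45G expression by qRT-PCR, normalised to endogenous controls; bidirectional fit to DMSO.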

[15] = read-out: Glutamate-cysteine ligase regulatory (GCLM), GCLM (gene 2730); test: LTEA_HepaRG_GCLM: Life Technologies and Expression Analysis (LTEA) Assay for Glutamate-cysteine ligase regulatory (GCLM) using HepaRG (AID 2283500)
Method in brief: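 Cells were plated, cultured 48 h, switched to serum-free induction medium, then dosed in duplicate for 48 h at eight half-log concentrations up to 100 uM. RNA was then profiled by qRT-PCR; gain or loss versus DMSO was fitted.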

[16] = read-out: Glutathione S-transferase M3 (GSTM3), GSTM3 (gene 2947); test: LTEA_HepaRG_GSTM3: Life Technologies and Expression Analysis (LTEA) Assay for Glutathione S-transferase M3 (GSTM3) using HepaRG (AID 2283501)
Method in brief: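 Expression of GSTM3 is determined by qRT-PCR in human liver HepaRG cells treated 48 h with an 8-point half-log range from 100 uM in 0.5% DMSO.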

[17] = read-out: Heat shock 70 kDa protein 1 (HSPA1A), gene 3303; test: LTEA_HepaRG_HSPA1A: Life Technologies and Expression Analysis (LTEA) Assay for Heat shock 70 kDa protein 1 (HSPA1A) using HepaRG (AID 2283502)
Method in brief: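 Readout is HSPA1A transcript level by microfluidic qRT-PCR, normalized to three housekeeping genes and analysed for gain or loss of signal relative to 0.5% DMSO. Human HepaRG cultures received test chemicals for 48 h at up to 100 uM.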

[18] = read-out: Hypoxia-inducible factor 1-alpha (Homo sapiens) (UniProt Q16665); test: LTEA_HepaRG_HIF1A: Life Technologies and Expression Analysis (LTEA) Assay for Hypoxia-inducible factor 1 (HIF1A) Trancription factor using HepaRG (AID 2283503)
Method in brief: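 Differentiated HepaRG cells in serum-free induction medium exposed 48 h, in duplicate, to 8-point half-log series from 100 uM in 0.5% DMSO. HIF1A mRNA measured by TaqMan qRT-PCR, normalized to ACTB/GAPDH/POLR2A, fitted bidirectionally versus DMSO.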

Measured: AC50

Chain of Hypoxia-inducible factor 1-alpha (Homo sapiens) (Q16665 whole entry, looked up): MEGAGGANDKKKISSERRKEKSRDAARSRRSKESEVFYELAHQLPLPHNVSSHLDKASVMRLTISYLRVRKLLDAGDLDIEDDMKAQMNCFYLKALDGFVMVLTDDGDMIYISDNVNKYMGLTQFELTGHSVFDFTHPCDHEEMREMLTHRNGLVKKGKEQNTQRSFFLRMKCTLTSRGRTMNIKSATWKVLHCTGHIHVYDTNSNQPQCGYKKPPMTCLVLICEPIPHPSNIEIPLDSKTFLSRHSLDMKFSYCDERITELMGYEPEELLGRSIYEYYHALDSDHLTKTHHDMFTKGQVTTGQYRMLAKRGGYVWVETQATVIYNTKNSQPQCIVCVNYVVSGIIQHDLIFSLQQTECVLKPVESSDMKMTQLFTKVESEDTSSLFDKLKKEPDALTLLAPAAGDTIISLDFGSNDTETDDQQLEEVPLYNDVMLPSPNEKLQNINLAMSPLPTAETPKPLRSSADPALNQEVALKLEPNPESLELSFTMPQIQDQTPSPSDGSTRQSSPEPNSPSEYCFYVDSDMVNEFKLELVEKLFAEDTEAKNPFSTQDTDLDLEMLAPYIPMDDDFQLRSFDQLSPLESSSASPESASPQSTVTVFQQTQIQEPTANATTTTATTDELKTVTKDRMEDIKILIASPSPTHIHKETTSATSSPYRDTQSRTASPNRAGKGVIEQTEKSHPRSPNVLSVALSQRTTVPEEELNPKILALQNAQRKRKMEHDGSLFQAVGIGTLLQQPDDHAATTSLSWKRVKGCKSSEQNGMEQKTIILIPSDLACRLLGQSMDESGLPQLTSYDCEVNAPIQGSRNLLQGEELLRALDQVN
Chain of Cytochrome P450 3A7 (Homo sapiens) (P24462 whole entry, looked up): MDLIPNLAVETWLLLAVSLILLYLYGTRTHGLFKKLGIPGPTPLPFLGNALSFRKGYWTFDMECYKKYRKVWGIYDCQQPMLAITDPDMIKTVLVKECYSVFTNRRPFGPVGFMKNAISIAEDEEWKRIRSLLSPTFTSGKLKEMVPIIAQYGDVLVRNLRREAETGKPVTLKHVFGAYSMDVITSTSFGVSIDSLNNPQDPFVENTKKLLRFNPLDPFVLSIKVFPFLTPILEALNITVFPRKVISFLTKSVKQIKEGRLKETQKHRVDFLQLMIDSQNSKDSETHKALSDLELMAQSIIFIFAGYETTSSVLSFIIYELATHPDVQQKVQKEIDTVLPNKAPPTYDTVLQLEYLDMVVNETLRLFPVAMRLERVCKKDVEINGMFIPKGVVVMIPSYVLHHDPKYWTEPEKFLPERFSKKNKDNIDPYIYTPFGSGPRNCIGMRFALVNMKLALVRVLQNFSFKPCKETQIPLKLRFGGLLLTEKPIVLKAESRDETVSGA

CCCC(=O)OCCC(C)C
inactive: [1] | [2] | [3] | [4] | [5] | [6] | [7] | [8] | [9] | [10] | [11] | [12] | [13] | [14] | [15] | [16] | [17] | [18]

O=C1CCC(C2CCCCC2)CC1
inactive: [1] | [2] | [3] | [4] | [5] | [6] | [7] | [8] | [9] | [10] | [12] | [13] | [14] | [15] | [16] | [17] | [18]

CCCOC(=O)c1cc(O)c(O)c(O)c1
inactive: [1] | [4] | [5] | [7] | [8] | [12] | [13] | [14] | [15] | [16] | [17] | [18]
active: [2] 21.6 µM | [3] 6.67 µM | [9] 30.1 µM | [10] 4.41 µM

C[C@]12CC[C@@H]3c4ccc(O)cc4CC[C@H]3[C@@H]1CC[C@H]2O
inactive: [1] | [4] | [5] | [6] | [8] | [12] | [13] | [14] | [15] | [16]
active: [2] 88.4 µM | [3] 78.2 µM | [9] 74.3 µM | [10] 76 µM | [17] 12.5 µM

Cc1cc2c(cc1C(F)(F)F)N(C(=O)Nc1ccc(Oc3cccnc3C)nc1)CC2
inactive: [4] | [5] | [6] | [7] | [14] | [15] | [16]
active: [1] 46 µM | [3] 52.6 µM | [8] 73.1 µM | [9] 11.6 µM | [10] 29.6 µM | [12] 26 µM | [13] 60.7 µM | [17] 80.9 µM | [18] 11.3 µM

O=C(O)c1ccccc1C(=O)OCc1ccccc1
active: [3] 26.2 µM | [9] 28.1 µM | [10] 23.4 µM | [14] 5.56 µM
inactive: [1] | [2] | [4] | [5] | [6] | [7] | [8] | [12] | [13] | [15] | [16] | [17] | [18]

CN1C(=O)CC[C@H]1c1cccnc1
inactive: [1] | [2] | [3] | [4] | [5] | [6] | [7] | [8] | [9] | [10] | [11] | [12] | [13] | [14] | [15] | [16] | [17]
